This is an account of results in PMC11006913.

Residue numbers refer to the chain shown, from its start.

Common to all, as to experiment: PBM; 200 nM protein, PBS
Conditions in all cases: dsDNA, one strand shown

In test [1] the target is HOXC9 (Homo sapiens, UniProt P31274 178-260).
The target in test [2] is T1, NKX2-6 (Homo sapiens, UniProt A6NCS4 118-204, R150C).
T1 sequence: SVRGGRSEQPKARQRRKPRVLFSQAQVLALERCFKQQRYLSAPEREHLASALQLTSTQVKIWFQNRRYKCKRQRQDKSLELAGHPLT

In test [3] the target is NKX3-2 (Homo sapiens, UniProt P78367 192-278, P234S).
NKX3-2 (Homo sapiens, UniProt P78367 192-278, P234S), sequence (P78367 192-278 P234S): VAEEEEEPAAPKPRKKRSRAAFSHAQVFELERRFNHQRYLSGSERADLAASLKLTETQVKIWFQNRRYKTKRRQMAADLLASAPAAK
Test [4] has as its target NKX3-2 (Homo sapiens, UniProt P78367 192-278).
The target in test [5] is HOXC9 (Homo sapiens, UniProt P31274 178-260, R222W).
HOXC9 (Homo sapiens, UniProt P31274 178-260, R222W), sequence (P31274 178-260 R222W): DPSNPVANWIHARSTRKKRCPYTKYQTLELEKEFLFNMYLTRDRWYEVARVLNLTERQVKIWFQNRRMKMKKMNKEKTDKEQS
Test [6] concerns the target MSX2 (Homo sapiens, UniProt P35548 130-214).
Test [7] has as its target MSX2 (Homo sapiens, UniProt P35548 130-214, F161Y).
In test [8] the target is HOXD13 (Homo sapiens, UniProt P35453 263-343, T313R).
HOXD13 (Homo sapiens, UniProt P35453 263-343, T313R), sequence (P35453 263-343 T313R): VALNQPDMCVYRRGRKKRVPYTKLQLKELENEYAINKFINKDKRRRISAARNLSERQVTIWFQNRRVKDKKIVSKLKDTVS
Test [9] addresses HOXD13 (Homo sapiens, UniProt P35453 263-343).
Test [10] has as its target HOXD13 (Homo sapiens, UniProt P35453 263-343, T313A).
Test [11] addresses ALX3 (Homo sapiens, UniProt O95076 139-225, N203Q).
Test [12] deals with ALX3 (Homo sapiens, UniProt O95076 139-225).
ALX3 (Homo sapiens, UniProt O95076 139-225), sequence (O95076 139-225): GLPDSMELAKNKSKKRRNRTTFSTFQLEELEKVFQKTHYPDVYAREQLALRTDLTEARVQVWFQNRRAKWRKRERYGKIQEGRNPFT
The target of test [13] is ALX3 (Homo sapiens, UniProt O95076 139-225, L168Q).
ALX3 (Homo sapiens, UniProt O95076 139-225, L168Q), sequence (O95076 139-225 L168Q): as the sequence (O95076 139-225) above, with L30Q counted along it
Test [14] has as its target ALX3 (Homo sapiens, UniProt O95076 139-225, L168V).
Test [15] concerns the target ALX3 (Homo sapiens, UniProt O95076 139-225, N203S).
Test [16] deals with MSX2 (Homo sapiens, UniProt P35548 130-214, R199I).
MSX2 (Homo sapiens, UniProt P35548 130-214, R199I), sequence (P35548 130-214 R199I): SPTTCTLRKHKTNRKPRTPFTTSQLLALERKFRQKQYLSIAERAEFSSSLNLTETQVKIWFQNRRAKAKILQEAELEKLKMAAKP
Test [17] deals with T2, NKX2-6 (Homo sapiens, UniProt A6NCS4 118-204, F151L).
T2 sequence: T1 sequence with C33R, F34L

Test [18] concerns the target ALX1 (Homo sapiens, UniProt Q15699 118-204, L144V).
The target of test [19] is ALX1 (Homo sapiens, UniProt Q15699 118-204, L144R).
ALX1 (Homo sapiens, UniProt Q15699 118-204, L144R), sequence (Q15699 118-204 L144R): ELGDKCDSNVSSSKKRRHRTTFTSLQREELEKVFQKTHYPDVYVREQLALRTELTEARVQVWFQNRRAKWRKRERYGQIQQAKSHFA
The target in test [20] is ALX1 (Homo sapiens, UniProt Q15699 118-204).
ALX1 (Homo sapiens, UniProt Q15699 118-204), sequence (Q15699 118-204): as the sequence (Q15699 118-204 L144R) above, with R27L counted along it
Test [21] addresses T3, NKX2-6 (Homo sapiens, UniProt A6NCS4 118-204).
T3 sequence: T1 sequence with C33R

Test [22] concerns the target PITX2 (Homo sapiens, UniProt Q99697 72-157).
The target in test [23] is HOXA2 (Homo sapiens, UniProt O43364 129-215, R185K).
HOXA2, sequence (O43364 129-215 R185K): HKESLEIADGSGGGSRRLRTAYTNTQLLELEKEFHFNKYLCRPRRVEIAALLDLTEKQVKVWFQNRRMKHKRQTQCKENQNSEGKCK
Test [24] deals with PROP1 (Homo sapiens, UniProt O75360 56-141).
PROP1 (Homo sapiens, UniProt O75360 56-141), sequence (O75360 56-141): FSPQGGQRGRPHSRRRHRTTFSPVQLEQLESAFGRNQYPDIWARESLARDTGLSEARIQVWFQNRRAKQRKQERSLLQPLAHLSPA
For test [25], the target named is PROP1 (Homo sapiens, UniProt O75360 56-141, R99H).
PROP1 (Homo sapiens, UniProt O75360 56-141, R99H), sequence (O75360 56-141 R99H): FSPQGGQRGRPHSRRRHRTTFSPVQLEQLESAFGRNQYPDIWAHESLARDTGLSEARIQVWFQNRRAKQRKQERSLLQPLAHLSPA
For test [26], the target named is PROP1 (Homo sapiens, UniProt O75360 56-141, F88S).
PROP1 (Homo sapiens, UniProt O75360 56-141, F88S), sequence (O75360 56-141 F88S): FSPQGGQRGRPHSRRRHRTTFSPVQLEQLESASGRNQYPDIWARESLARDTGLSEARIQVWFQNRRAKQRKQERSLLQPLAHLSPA
Test [27] concerns the target VAX1 (Homo sapiens, UniProt Q5SQQ9 86-172).
Test [28] deals with VAX1 (Homo sapiens, UniProt Q5SQQ9 86-172, T142I).
VAX1 (Homo sapiens, UniProt Q5SQQ9 86-172, T142I), sequence (Q5SQQ9 86-172 T142I): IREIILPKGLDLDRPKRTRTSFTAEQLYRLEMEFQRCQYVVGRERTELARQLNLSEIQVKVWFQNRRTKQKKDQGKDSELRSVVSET
Test [29] deals with VAX1 (Homo sapiens, UniProt Q5SQQ9 86-172, K157R).
VAX1 (Homo sapiens, UniProt Q5SQQ9 86-172, K157R), sequence (Q5SQQ9 86-172 K157R): as the sequence (Q5SQQ9 86-172 T142I) above, with I57T, K72R counted along it

NKX3-2 (Homo sapiens, UniProt P78367 192-278), sequence (P78367 192-278): as the sequence (P78367 192-278 P234S) above, with S43P counted along it
MSX2 (Homo sapiens, UniProt P35548 130-214, F161Y), sequence (P35548 130-214 F161Y): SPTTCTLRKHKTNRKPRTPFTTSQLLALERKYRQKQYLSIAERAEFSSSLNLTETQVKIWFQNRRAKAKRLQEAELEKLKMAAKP
MSX2 (Homo sapiens, UniProt P35548 130-214), sequence (P35548 130-214): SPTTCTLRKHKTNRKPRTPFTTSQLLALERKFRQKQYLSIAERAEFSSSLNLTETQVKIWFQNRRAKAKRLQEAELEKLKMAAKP
HOXC9 (Homo sapiens, UniProt P31274 178-260), sequence (P31274 178-260): as the sequence (P31274 178-260 R222W) above, with W45R counted along it
ALX1 (Homo sapiens, UniProt Q15699 118-204, L144V), sequence (Q15699 118-204 L144V): as the sequence (Q15699 118-204 L144R) above, with R27V counted along it
ALX3 (Homo sapiens, UniProt O95076 139-225, L168V), sequence (O95076 139-225 L168V): as the sequence (O95076 139-225) above, with L30V counted along it
ALX3 (Homo sapiens, UniProt O95076 139-225, N203S), sequence (O95076 139-225 N203S): as the sequence (O95076 139-225) above, with N65S counted along it
HOXD13 (Homo sapiens, UniProt P35453 263-343, T313A), sequence (P35453 263-343 T313A): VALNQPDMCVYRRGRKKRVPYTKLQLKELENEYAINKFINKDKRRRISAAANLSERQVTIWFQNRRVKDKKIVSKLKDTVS
ALX3 (Homo sapiens, UniProt O95076 139-225, N203Q), sequence (O95076 139-225 N203Q): as the sequence (O95076 139-225) above, with N65Q counted along it
HOXD13 (Homo sapiens, UniProt P35453 263-343), sequence (P35453 263-343): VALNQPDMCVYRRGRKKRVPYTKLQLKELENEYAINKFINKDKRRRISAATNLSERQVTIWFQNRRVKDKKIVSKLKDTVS
VAX1 (Homo sapiens, UniProt Q5SQQ9 86-172), sequence (Q5SQQ9 86-172): as the sequence (Q5SQQ9 86-172 T142I) above, with I57T counted along it

Turning to CGTAACGC, in test [1], the binding signal was 10.6 upbm affinity estimate (log intensity, higher = more binding, comparable within an allelic series).

Turning to AAGTGCAC, the binding signal in test [2] was 11.6 upbm affinity estimate (log intensity, higher = more binding, comparable within an allelic series); in test [3], 12.6 upbm affinity estimate (log intensity, higher = more binding, comparable within an allelic series); in test [4], 12.7 upbm affinity estimate (log intensity, higher = more binding, comparable within an allelic series).

For TACACTCA, the binding signal was 11.1 upbm affinity estimate (log intensity, higher = more binding, comparable within an allelic series) in test [2]; 11.9 upbm affinity estimate (log intensity, higher = more binding, comparable within an allelic series) in test [3]; 12 upbm affinity estimate (log intensity, higher = more binding, comparable within an allelic series) in [4].

As for ATTGCGCA, the binding signal in test [1] was 10.8 upbm affinity estimate (log intensity, higher = more binding, comparable within an allelic series); in test [5] it was 10.1 upbm affinity estimate (log intensity, higher = more binding, comparable within an allelic series).

Regarding GCTCTTAA, the binding signal in test [1] was 11 upbm affinity estimate (log intensity, higher = more binding, comparable within an allelic series); in test [5], 10.2 upbm affinity estimate (log intensity, higher = more binding, comparable within an allelic series).

Regarding ACCCTTAT, the binding signal in test [1] is 10.8 upbm affinity estimate (log intensity, higher = more binding, comparable within an allelic series); in [6], 10.8 upbm affinity estimate (log intensity, higher = more binding, comparable within an allelic series); in [5], 10.2 upbm affinity estimate (log intensity, higher = more binding, comparable within an allelic series); in test [7], 10.7 upbm affinity estimate (log intensity, higher = more binding, comparable within an allelic series).

With ACCCTGCC, the binding signal in [2] was 9.52 upbm affinity estimate (log intensity, higher = more binding, comparable within an allelic series); in test [8] it was 9.6 upbm affinity estimate (log intensity, higher = more binding, comparable within an allelic series); in test [9] it was 9.65 upbm affinity estimate (log intensity, higher = more binding, comparable within an allelic series); in [10] it was 9.68 upbm affinity estimate (log intensity, higher = more binding, comparable within an allelic series).

For GAACATTC, in test [1], the binding signal is 10.5 upbm affinity estimate (log intensity, higher = more binding, comparable within an allelic series).

With GGGGGCGA, the binding signal in [2] was 9.39 upbm affinity estimate (log intensity, higher = more binding, comparable within an allelic series); in test [11], 7.73 upbm affinity estimate (log intensity, higher = more binding, comparable within an allelic series); in [12] it was 7.8 upbm affinity estimate (log intensity, higher = more binding, comparable within an allelic series); in test [13], 7.65 upbm affinity estimate (log intensity, higher = more binding, comparable within an allelic series); in [14] it was 7.66 upbm affinity estimate (log intensity, higher = more binding, comparable within an allelic series); in test [15], 7.72 upbm affinity estimate (log intensity, higher = more binding, comparable within an allelic series).

With GACCCGAC, the binding signal in test [2] is 9.44 upbm affinity estimate (log intensity, higher = more binding, comparable within an allelic series); in test [3] it was 10.7 upbm affinity estimate (log intensity, higher = more binding, comparable within an allelic series); in test [4], 10.7 upbm affinity estimate (log intensity, higher = more binding, comparable within an allelic series).

For the sequence CCAATCAA, the binding signal in test [16] was 11 upbm affinity estimate (log intensity, higher = more binding, comparable within an allelic series).

On to AAGTGGGG, for which the binding signal in test [2] is 11.7 upbm affinity estimate (log intensity, higher = more binding, comparable within an allelic series); in test [3], 12.7 upbm affinity estimate (log intensity, higher = more binding, comparable within an allelic series); in test [4], 12.8 upbm affinity estimate (log intensity, higher = more binding, comparable within an allelic series).

ATTGCACA: the binding signal in [1] is 10.8 upbm affinity estimate (log intensity, higher = more binding, comparable within an allelic series).

In the case of ACAAGTGC, the binding signal was 11.5 upbm affinity estimate (log intensity, higher = more binding, comparable within an allelic series) in test [2] and 10.6 upbm affinity estimate (log intensity, higher = more binding, comparable within an allelic series) in test [17].

With GCCCACGA, the binding signal in [2] was 9.49 upbm affinity estimate (log intensity, higher = more binding, comparable within an allelic series); in [18] it was 6.38 upbm affinity estimate (log intensity, higher = more binding, comparable within an allelic series); in test [19], 6.28 upbm affinity estimate (log intensity, higher = more binding, comparable within an allelic series); in test [20], 6.37 upbm affinity estimate (log intensity, higher = more binding, comparable within an allelic series).

As to ATTAGAGG, the binding signal in test [1] is 10.9 upbm affinity estimate (log intensity, higher = more binding, comparable within an allelic series); in test [5], 10.2 upbm affinity estimate (log intensity, higher = more binding, comparable within an allelic series).

For CCGTGGGA, the binding signal in test [2] is 9.37 upbm affinity estimate (log intensity, higher = more binding, comparable within an allelic series); in test [18], 6.49 upbm affinity estimate (log intensity, higher = more binding, comparable within an allelic series); in test [19], 6.42 upbm affinity estimate (log intensity, higher = more binding, comparable within an allelic series); in [20], 6.53 upbm affinity estimate (log intensity, higher = more binding, comparable within an allelic series).

As to GAGGTGGC, the binding signal was 6.34 upbm affinity estimate (log intensity, higher = more binding, comparable within an allelic series) in test [18]; 6.43 upbm affinity estimate (log intensity, higher = more binding, comparable within an allelic series) in test [19]; 6.4 upbm affinity estimate (log intensity, higher = more binding, comparable within an allelic series) in [20].

Consider CCTACGGC, for which the binding signal in [18] is 6.56 upbm affinity estimate (log intensity, higher = more binding, comparable within an allelic series); in test [19], 6.66 upbm affinity estimate (log intensity, higher = more binding, comparable within an allelic series); in test [20] it was 6.68 upbm affinity estimate (log intensity, higher = more binding, comparable within an allelic series).

Turning to GCTCCAGC, the binding signal in test [11] was 7.72 upbm affinity estimate (log intensity, higher = more binding, comparable within an allelic series); in test [12], 7.57 upbm affinity estimate (log intensity, higher = more binding, comparable within an allelic series); in [13], 7.7 upbm affinity estimate (log intensity, higher = more binding, comparable within an allelic series); in [14], 7.6 upbm affinity estimate (log intensity, higher = more binding, comparable within an allelic series); in test [15], 7.72 upbm affinity estimate (log intensity, higher = more binding, comparable within an allelic series).

On to AGCGGGGC, for which the binding signal in test [8] was 9.49 upbm affinity estimate (log intensity, higher = more binding, comparable within an allelic series); in test [9], 9.31 upbm affinity estimate (log intensity, higher = more binding, comparable within an allelic series); in test [10], 9.49 upbm affinity estimate (log intensity, higher = more binding, comparable within an allelic series).

For the sequence GGCCAGCA, the binding signal in test [21] is 9.51 upbm affinity estimate (log intensity, higher = more binding, comparable within an allelic series); in test [17], 9.32 upbm affinity estimate (log intensity, higher = more binding, comparable within an allelic series).

As for GACCTCCC, the binding signal in test [22] was 8.09 upbm affinity estimate (log intensity, higher = more binding, comparable within an allelic series).

In the case of GTAATCAA, the binding signal in test [23] is 13.1 upbm affinity estimate (log intensity, higher = more binding, comparable within an allelic series).

For GGTAATCA, the binding signal in test [23] is 13.3 upbm affinity estimate (log intensity, higher = more binding, comparable within an allelic series).

On to CCCTAGCG, for which the binding signal in [24] is 6.52 upbm affinity estimate (log intensity, higher = more binding, comparable within an allelic series); in test [25] it was 6.7 upbm affinity estimate (log intensity, higher = more binding, comparable within an allelic series); in [26] it was 6.73 upbm affinity estimate (log intensity, higher = more binding, comparable within an allelic series).

As to CCTGTGCC, the binding signal in [24] is 6.6 upbm affinity estimate (log intensity, higher = more binding, comparable within an allelic series); in test [25], 6.69 upbm affinity estimate (log intensity, higher = more binding, comparable within an allelic series); in test [26], 6.62 upbm affinity estimate (log intensity, higher = more binding, comparable within an allelic series).

Turning to GCTGGCAC, the binding signal is 6.46 upbm affinity estimate (log intensity, higher = more binding, comparable within an allelic series) in test [18]; 6.45 upbm affinity estimate (log intensity, higher = more binding, comparable within an allelic series) in test [19]; 6.58 upbm affinity estimate (log intensity, higher = more binding, comparable within an allelic series) in test [20].

For the sequence AGGCCGGG, the binding signal in test [18] was 6.61 upbm affinity estimate (log intensity, higher = more binding, comparable within an allelic series); in test [19] it was 6.52 upbm affinity estimate (log intensity, higher = more binding, comparable within an allelic series); in test [27] it was 6.99 upbm affinity estimate (log intensity, higher = more binding, comparable within an allelic series); in [28] it was 7.01 upbm affinity estimate (log intensity, higher = more binding, comparable within an allelic series); in [20] it was 6.54 upbm affinity estimate (log intensity, higher = more binding, comparable within an allelic series); in test [29], 7.01 upbm affinity estimate (log intensity, higher = more binding, comparable within an allelic series).

For CGCCGACC, the binding signal in test [16] was 9.46 upbm affinity estimate (log intensity, higher = more binding, comparable within an allelic series); in test [6], 9.28 upbm affinity estimate (log intensity, higher = more binding, comparable within an allelic series); in test [7], 9.4 upbm affinity estimate (log intensity, higher = more binding, comparable within an allelic series); in test [3], 10.4 upbm affinity estimate (log intensity, higher = more binding, comparable within an allelic series); in [4], 10.4 upbm affinity estimate (log intensity, higher = more binding, comparable within an allelic series).

In the case of CAAATTTG, the binding signal is 9.35 upbm affinity estimate (log intensity, higher = more binding, comparable within an allelic series) in [18]; 9 upbm affinity estimate (log intensity, higher = more binding, comparable within an allelic series) in test [19]; 9.69 upbm affinity estimate (log intensity, higher = more binding, comparable within an allelic series) in [20].

As to GATGTTTA, the binding signal in [16] is 10.5 upbm affinity estimate (log intensity, higher = more binding, comparable within an allelic series); in [6], 10.9 upbm affinity estimate (log intensity, higher = more binding, comparable within an allelic series); in test [7] it was 10.8 upbm affinity estimate (log intensity, higher = more binding, comparable within an allelic series).

Consider CGACAATA, for which the binding signal in [16] is 10.5 upbm affinity estimate (log intensity, higher = more binding, comparable within an allelic series); in test [6], 11 upbm affinity estimate (log intensity, higher = more binding, comparable within an allelic series); in [7], 10.9 upbm affinity estimate (log intensity, higher = more binding, comparable within an allelic series).
